Screens from PubChem BioAssay.
G9a inh: blocks human histone lysine methyltransferase G9a; Q96KQ7; 350,000 tested, 8.8% active; Potency, µM (top dose mostly 102 µM), inactives show at the top dose activity, negative = inhibition, hits mostly inhibitors; G9a H3K9 monomethylation, AlphaScreen, 2 h; AID 504332; further: on the % scale 0 is the no-effect control and ±100 the full control effect; nearly all actives have a fitted effect of over 75% in size
Target sequence (Q96KQ7 913-1193 limits assumed): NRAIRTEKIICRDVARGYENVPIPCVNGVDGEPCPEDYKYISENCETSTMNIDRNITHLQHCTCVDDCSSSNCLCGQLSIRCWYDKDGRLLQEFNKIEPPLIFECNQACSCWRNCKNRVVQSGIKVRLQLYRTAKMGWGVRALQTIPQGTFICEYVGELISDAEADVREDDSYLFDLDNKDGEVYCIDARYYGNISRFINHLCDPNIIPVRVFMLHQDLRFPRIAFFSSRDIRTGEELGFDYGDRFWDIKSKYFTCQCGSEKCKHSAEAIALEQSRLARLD
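Enzyme 20 nM + cpd, 15 min RT; add b-H3K9 pep 500 nM / SAM 20 uM; 2 h RT; anti-H3K9me1 Ab 0.5 ug/mL + SA donor / anti-rabbit acceptor beads 20 ug/mL each, 10 min; AlphaScreen read.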
Sfp inh: Sfp phosphopantetheinyl transferase inhibition. Q9F4F7. Biochemical Sfp PPTase activity, qHTS. Potency, µM, without a hit: largest response in the series, negative = inhibition, hits mostly inhibitors. 310,000 tested, 3.5% active;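 further: the enzyme is Sfp with the accession as filed and its product quenches rhodamine fluorescence; 0% = enzyme reaction without inhibitor and -100% = no enzyme wells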
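Buffer: 50 mM Hepes-Na pH 7.6, 10 mM MgCl2, 0.01% Nonidet P-40, 0.01% BSA. Enzyme 15 nM, pre-exposed to compound 15 min; substrates then added and fluorescence change tracked over 30 min.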
JMJD2A Tudor: JMJD2A Tudor domain (human) inhibition | Potency, µM (series often up to 114 µM), without a hit: at the top dose activity change, negative = inhibition, usual class: inhibitors | 390,000 tested, 4.4% active | AlphaScreen JMJD2A-Tudor / H3K4me3 peptide binding | AID 504339; further: on the % scale 0 is the no-effect control and ±100 the full control effect; nearly all actives have a fitted effect of over 50% in size
BAZ2B inh: blocks human BAZ2B | Q9UIF8 | AlphaScreen BAZ2B-H3K14Ac peptide displacement | Potency, µM (titrated, usually from 114 µM), inactives show top-dose activity change, negative = inhibition, usual class: inhibitors | 360,000 tested, 4.4% active; further: on the % scale 0 is the no-effect control and ±100 the full control effect; nearly all actives have a fitted effect of over 60% in size
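Multi-concentration screen (max 110 uM) measuring displacement of acetylated histone H3 peptide from BAZ2B by AlphaScreen, using 50 nM protein, 50 nM peptide and 10 ug/mL streptavidin donor plus Ni-chelate acceptor beads.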
HP1b binding inh: blocks HP1-beta chromodomain binding to methylated histone tails; Potency, µM (highest dose often 114 µM), inactives show at the highest dose activity change, negative = inhibition, actives largely listed as inhibitors; P83916; 390,000 tested, 0.56% active; AlphaScreen HP1-beta / biotin-H3K9me3 peptide binding; further: nearly all actives have a fitted effect of over 70% in size
Target sequence (P83916 whole entry, looked up): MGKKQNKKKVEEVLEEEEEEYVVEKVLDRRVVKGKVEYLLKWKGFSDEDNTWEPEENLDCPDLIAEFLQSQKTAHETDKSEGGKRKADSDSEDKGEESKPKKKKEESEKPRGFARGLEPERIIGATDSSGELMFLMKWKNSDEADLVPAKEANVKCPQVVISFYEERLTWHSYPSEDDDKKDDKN
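Compound inhibition of the preformed complex between 50 nM HP1-beta and 50 nM biotinylated H3K9me3 peptide was read by AlphaScreen. Buffer was PBS pH 7.4 with 0.01% Tween-20. Incubations ran 30 min at room temperature, with 10 ug/mL donor/acceptor beads.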
L3MBTL1 block: blocks human L3MBTL1; AlphaScreen L3MBTL1–H3K9me1 peptide binding; AID 485360; 230,000 tested, 0.66% active; Potency, µM (highest dose often 57.1 µM), for the others: at the highest dose activity, negative = inhibition, usual class: inhibitors; further: on the % scale 0 is the no-effect control and ±100 the full control effect; nearly all actives have a fitted effect of over 60% in size
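First, the protein-peptide complex forms for 30 min at room temperature (L3MBTL1 50 nM, biotinylated H3K9me1 peptide 75 nM). Next, compounds are pin-transferred and incubated 30 min. Finally, AlphaScreen beads are added and read after 30 min.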
* hit, by the source's call; ? = inconclusive; / = no result given; ! = a repeat was not active; [ ] = another dose, or the depositor's remark. Shown are actives, neighbours in structure and some others; about 12% of the full set was active somewhere. The call rests on the fitted dose curve; in most records, active means well fitted curve in the direction sought with a large enough effect; inconclusive means small, poorly fitted or top-dose-only effect, or another doubt; inactive means no such curve, though single readings can be large; an effect the other way counts as inactive or inconclusive. Potency means the concentration at half of the fitted maximal effect.

SMILES | G9a inh | Sfp inh | JMJD2A Tudor | BAZ2B inh | HP1b binding inh | L3MBTL1 block
COc1ccc(OC)c(C2/C(=C(\O)c3ccc(OC)c(Cl)c3)C(=O)C(=O)N2CCN(C)C)c1 (stereo not given) | 2%[12.7 µM] | 20% | -28% | -35% | 26% | 1%
COc1cccc(Cn2ncc3c4sc(C)cc4n(C)c3c2=O)c1 | / | / | -19% | / | / | /
CC1CCC(=O)N(CCC#N)CC1 (stereo not given) | 50µM* | 0% | -8% | -30% | 23% | 2%
O=C(CSc1n[nH]c(-c2ccc(Br)cc2)n1)N1CCOCC1 | / | / | -14% | / | 41% | 0%
c1ccc(N=c2nc(-c3ccccc3)n(-c3ccccc3)s2)cc1 | / | / | -33%[57.1 µM] | / | -26%[57 µM] | /
COc1cccc(/C=C2/Sc3ccc(C(=O)NCCN4CCCCCC4)cc3NC2=O)c1 | 40µM* | 45µM* | ? | ? | 5% | /
CO/N=C(/C(=O)N[C@@H]1C(=O)N2C(C(=O)O)=CCS[C@H]12)c1csc(N)n1 | ? | 50µM* | / | / | / | /
COc1ccc(C(c2c(O)ccc3ccccc23)N2CCOCC2)c(OC)c1 (stereo not given) | 32µM* | -23% | 89µM* | -10% | -4% | -12%
CC(C)(C)NC(=O)C(c1ccncc1)N(C(=O)Cn1nnc(-c2ccc(F)cc2)n1)c1ccccc1 (stereo not given) | 22µM* | 20µM* | ? | ? | -4% | ?
CN(CC(=O)Nc1cccc(F)c1)C(=O)c1ccc(-c2ccc(Cl)cc2)o1 | 35µM* | ? | ? | ? | 6% | /
O=C1OCC(CO)(CO)N=C1NNc1cc(Cl)ccc1Cl | 50µM* | ? | -19% | 2% | -10% | 2%
Cc1ccc(NC(=O)c2ccc(NCCCN3CCC(C)CC3)c([N+](=O)[O-])c2)cc1F | 71µM* | -12% | 79µM* | -12% | 2% | /
CC(C)(C)CN1CCNC(=O)C1CC(=O)N1CCC(C(=O)N2CCOCC2)CC1 (stereo not given) | -10% | 23% | -2%[11.4 µM] | -16% | 29% | 4%
CC(=O)c1ccc(NC(=O)C(C)N2CCN(C/C=C/c3ccccc3)CC2)cc1 (stereo not given) | -9% | 8% | -21% | ? | 6% | -7%
COc1cc(O)c(C(CC(=O)N2CCN(c3ccccc3)CC2)c2ccc(N(C)C)cc2)c(OC)c1 (stereo not given) | ? | 89µM*! | 28µM* | 25µM* | ? | /
COc1ccc(OCCCC(=O)N(CCC2=CCCCC2)c2c(N)n(Cc3ccccc3)c(=O)[nH]c2=O)cc1 | -4%[0.501 µM] | / | 0% | -26% | 23% | -3%
COc1cc2c(cc1OC)C(C)N(C(=O)c1cc3c(C)cc(C)cc3[nH]1)CC2 (stereo not given) | 16%[12.7 µM] | ? | ? | ? | -14% | /
COc1ccccc1N1CCN(CCCNC(=O)C2CCCN(c3ncnc4c3nc3n4CCCCC3)C2)CC1 (stereo not given) | 7% | 9% | 7% | ? | 44% | /
COC(=O)c1c(NC(=O)C(C)(C)C)sc2c1C(C(=O)OC)CC2 (stereo not given) | 17% | -12% | -10% | 1% | 42% | -2%
CN(C)/C=C/C(=O)c1ccc(-c2ccc(Cl)cc2Cl)o1 | 45µM* | -22% | -22%[57.1 µM] | ? | -21% | -16%
CCOC(=O)C1=C(N)n2c(s/c(=C\c3ccco3)c2=O)=C(C(=O)OCC)C1c1ccco1 (stereo not given) | ? | -13% | ? | 7.9µM* | -18% | -3%
Cc1ccccc1NC(=O)c1ccc(Nc2c([N+](=O)[O-])cc([N+](=O)[O-])c3ccccc23)cc1 | 7.9µM* | 21% | ? | ? | ? | -14%
COc1cccc(CSc2nc3n(n2)C(CC(C)C)C(C(=O)Nc2ccccc2C)=C(C)N3)c1 (stereo not given) | 3%[59 µM] | / | -20% | -5% | -12% | /
N/C(=N\NC(=O)Nc1ccc(Cl)cc1)c1ccccn1 | -28% | -20% | 45µM* | 16µM* | -1% | ?
O=c1c2ccccc2nc2ccc(NCc3ccco3)nn12 | -12%[59 µM] | 40µM* | -33% | ? | -10% | -11%
SMILES | G9a inh | Sfp inh | JMJD2A Tudor | BAZ2B inh | HP1b binding inh | L3MBTL1 block
CCCC[C@H](NC(=O)[C@H](CC(C)C)NC(=O)CNC(=O)[C@@H](NC(=O)[C@H](Cc1ccccc1)NC(=O)[C@H](CO)NC(=O)[C@@H](N)CC(=O)O)C(C)C)C(N)=O | / | -3% | / | / | / | /
CC(=O)c1cccc(NC(=O)CSc2nnc(C(C)N(C)C)n2Cc2ccccc2)c1 (stereo not given) | ? | 7% | -17% | -38% | 31% | /
NS(=O)(=O)c1ccc2c(c1)C1C=CCC1C(C1CC=CCC1)N2 (stereo not given) | ? | 20µM* | ? | 50µM* | -20% | /
CCc1ccc(S(=O)(=O)c2nnn3c2nc(Nc2ccc(F)cc2)c2cc(Cl)ccc23)cc1 | 8%[59 µM] | / | 1% | -1% | 34% | /
CC(C)(C)OC(=O)N1CCN(C(=O)c2[nH]cnc2C(=O)NCc2ccccc2)CC1 | 12%[0.501 µM] | / | -11% | 4% | 23% | -4%
COc1ccc(C(=O)CCN2CCN(c3ccccc3F)CC2)cc1 | ? | 50µM* | -4%[11.4 µM] | -33% | 51% | 42%[11.4 µM]
COc1ccccc1/C=C/CN1CCOCC1 | ? | 7% | 3.2µM* | ? | -52% | -4%
Cn1c(=O)n(C)c2cc(/C=N/N=C3/NC(=O)C(CC(=O)O)S3)ccc21 (stereo not given) | -14% | ? | 32µM* | 50µM* | ? | -24%
N#Cc1c(N2CCN(C(=O)c3ccco3)CC2)nc(-c2ccccc2)c2c1CCCC2 | -33%[59 µM] | 45µM* | -14% | -11% | 14% | -5%
N#C/C(=C\c1cccc(F)c1)c1nc(-c2cc3ccccc3oc2=O)cs1 | 6%[59 µM] | / | -9% | 5% | 43% | /
Cc1ccc(-n2c(SCC(N)=O)nnc2-c2cccnc2)c(C)c1 | -10%[59 µM] | 1% | -9% | 11% | 34% | 0%
COc1ccc(-c2ccc(CCC(=O)O)n2Cc2ccco2)cc1 | / | ? | -30% | ? | -4% | -11%
O=C(CCCCn1c(=O)[nH]c2ccsc2c1=O)NCc1ccc2c(c1)OCO2 | 24% | 16% | 0% | 11% | 39% | 10%
Cn1c(SCC(=O)N/N=C/C=C/c2ccco2)nc2ccccc21 | 7.1µM* | -9% | ? | 45µM* | -14% | 22µM*
Cc1ccc(S(=O)(=O)NNC(=O)Cc2cccn2C)cc1 | ? | 15% | 3% | ? | 40% | -8%
COCCn1c(SC2CCCCC2=O)nnc1-c1ccncc1 (stereo not given) | -13% | ? | ? | -7% | -12% | 3%
COCCCNC(=O)N1CCN(c2nnc(C)c3c(C)n(-c4ccc(Cl)cc4)nc23)CC1 | 6%[59 µM] | / | -17% | -2% | 15% | /
O=C1c2cccc(NCCCNCCO)c2C(=O)c2cccc(NCCCNCCO)c21 | / | / | 50µM* | / | ? | /
COc1ccc(C2C(C#N)=C(N)Oc3c2sc2nc(C)cc(C)c32)cc1 (stereo not given) | 11µM* | 9% | -18% | -36% | 17% | /
C=CCn1c(SCC(=O)N(CCO)CCO)nc2sc3c(c2c1=O)CCC3 | 0% | 21% | 1% | 10% | 12% | -2%
Cc1cccc(NC(=O)C2CCC(CNS(=O)(=O)c3ccc4c(c3)CCCC(=O)N4)CC2)c1C (stereo not given) | -9%[59 µM] | / | -20% | -13% | 29% | /
O=C(O)c1ccc(-c2sc(Nc3ccccc3)n[n+]2-c2ccc(F)cc2)cc1 | 40µM* | -14% | -35% | -8% | 17% | 1%
CCn1c(C)nc2cc(C(=O)NNS(=O)(=O)c3ccc(C)c(C)c3)ccc21 | -28%[59 µM] | 3% | -24% | -7% | 13% | /
O=C(/C=C/c1cc2ccccc2o1)c1ccccc1O | / | 1% | 20µM* | 8.9µM* | ? | -10%
